Source: PubChem
The list is not random: actives were taken first. Their share in the collection is about 3.9%.
ERK AVP block – vasopressin-driven ERK pathway inhibition; HEK293-V1b, vasopressin-stimulated pERK AlphaScreen; hit rate 0.99% among 72,000; AID 995; Potency, µM (top dose mostly 57.5 µM), for inactives: at the highest dose activity, negative = inhibition, actives largely listed as inhibitors; note: % is set by controls: 0 for no effect and ±100 for the full control effect; nearly all actives have a fitted effect of over 55% in size
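qHTS, compounds titrated on V1b-expressing HEK293 cells. Preincubation 30 min at 37C, vasopressin 25 nM for 5 min, lysis 10 min, bead incubation 5 hr at room temperature.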
PK Bst – alters activity of Bacillus stearothermophilus pyruvate kinase; purified pyruvate kinase, luminescence ATP production; ribose 5-phosphate activator present at AC10; Potency, µM; hit rate 1.2% among 51,000; AID 361; in the data active = potency below about 11 µM; inconclusive = mostly about 12 µM to 25 µM;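 the screen sought inhibitors and activators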;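 note: scaled between full activation by ribose 5 phosphate and full inhibition by luteolin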
GBA mod – human lysosomal glucosylceramidase modulation | P04062 | purified enzyme, resorufin glucoside fluorescence (screen aimed at inhibitors), 20 min | Potency, µM | hit rate 1.1% among 48,000 | AID 360; in the data active = potency below about 15 µM; inconclusive = mostly about 16 µM to 33 µM;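 note: the screen sought inhibitors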
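Compounds titrated against 0.2 nM normal enzyme, 30 uM resorufin beta-D-glucopyranoside substrate, citrate/phosphate buffer with taurocholate and tween-20, pH 5.9. Reaction ran 20 min at room temperature; fluorescence (Ex 548/Em 600) gave AC50.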
FLuc inh – firefly luciferase inhibition; P08659; purified firefly luciferase, luminescence, 8 min; Potency, µM (titrated, usually from 57.1 µM), without a hit: top-dose activity change, negative = inhibition, actives largely listed as inhibitors; hit rate 2.2% among 72,000; AID 411; note: % is set by controls: 0 for no effect and ±100 for the full control effect; nearly all actives have a fitted effect of over 40% in size
Target sequence (P08659 whole entry, looked up): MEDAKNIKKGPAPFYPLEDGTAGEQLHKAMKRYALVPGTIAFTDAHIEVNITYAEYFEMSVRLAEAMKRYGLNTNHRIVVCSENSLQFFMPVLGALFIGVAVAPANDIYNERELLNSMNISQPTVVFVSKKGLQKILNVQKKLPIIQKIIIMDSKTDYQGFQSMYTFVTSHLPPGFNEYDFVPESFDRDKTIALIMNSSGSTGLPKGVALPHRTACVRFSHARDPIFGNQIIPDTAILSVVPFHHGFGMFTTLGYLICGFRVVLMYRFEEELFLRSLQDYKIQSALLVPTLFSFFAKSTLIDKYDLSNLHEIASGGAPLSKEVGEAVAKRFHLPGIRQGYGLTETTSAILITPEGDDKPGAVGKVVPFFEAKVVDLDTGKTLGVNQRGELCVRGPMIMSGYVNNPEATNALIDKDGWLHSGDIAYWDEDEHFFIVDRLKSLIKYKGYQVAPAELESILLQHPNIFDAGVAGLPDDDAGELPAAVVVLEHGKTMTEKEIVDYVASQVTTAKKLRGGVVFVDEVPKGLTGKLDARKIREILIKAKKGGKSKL
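Here, luciferase activity is measured as luminescence following an 8 min room-temperature reaction at 10 uM ATP, pH 7.2. Every library sample is titrated.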
* marks the source's active call; other numbers are inactive results; i = inactive; u = inconclusive; x = not tested or not shown; ! = not active in a repeat; [ ] = dose if it differs, or a comment. Unless noted, calls come from the whole dose curve; as a rule, active = well fitted curve in the direction sought with a large enough effect; inconclusive = small, poorly fitted or top-dose-only effect, or another doubt; inactive = no such curve, though single readings can be large; an effect the other way counts as inactive or inconclusive. Potency is the fitted concentration of half-maximal effect.

SMILES | ERK AVP block | PK Bst | GBA mod | FLuc inh
Cc1cnc(CNc2ncnc3ccc(-c4cccc(C#N)c4)cc23)cn1 | -7% | x | x | 3%[2.29 µM]
O=C1/C(=C/Nc2ccc3c(c2)OCO3)CCc2ccccc21 | u | x | x | 0.63µM*
Cc1cccc2cc(CN(Cc3ccco3)S(=O)(=O)c3ccc4c(c3)OCCO4)c(=O)[nH]c12 | 10µM* | >57 | >77 | -2%
CCNc1ncc2nc(-c3ccc(F)cc3)c(=O)n(-c3ccccc3)c2n1 | u | x | x | 1%[11.4 µM]
CCOC(=O)c1c(NC(=O)c2nn(CC)cc2Br)sc2c1CCCCC2 | -1% | >57 | 5.2* | 3%
O=C(c1ccc(CSCc2ccccc2F)o1)N1CCN(c2ccc(N3CCOCC3)nn2)CC1 | 25µM* | x | x | -17%
CO[C@@H]1COC(=O)[C@H](COCc2ccccc2)NC(=O)C/C=C\[C@@H](C)[C@H](OC)COC(=O)[C@@H](C)NC(=O)C/C=C\[C@H]1C | 11%[11.5 µM] | x | x | 1%[11.4 µM]
CN(Cc1ccccc1)c1ncnc2c1cnn2-c1ccccc1 | u | u | >77 | 13µM*
CCCCN1C(=O)/C(=C2\SC(N3CCCCC3)=NC2=O)c2ccccc21 | 25µM* | x | x | 7.9µM*
COc1ccc(CCN(C)CCC[C@@](C#N)(c2cc(OC)c(OC)c(OC)c2)C(C)C)cc1OC | 33% | x | x | 2%
COc1ccccc1CC(=N)N1C[C@@H]2C(=O)CCC(c3ccccc3)(c3ccccc3)[C@@H]2C1 | 6% | x | x | 4%
O=C(CSc1nnc(SCc2ccc(Cl)cc2)s1)N1CCN(C(=O)c2ccco2)CC1 | -3% | x | >77 | 4µM*
O=c1c2c(nc3c(-c4ccc(Cl)cc4)c[nH]n13)CCCC2 | 11% | 3.2* | 6.5* | 2%
CN(C)/C=N/c1nc2ccc3c(c2s1)CCCC3 | u | i | >77 | 10µM*
CCc1ccc2oc(-c3cc(N)cc(C)c3O)nc2c1 | 4% | 3.6* | >77 | 2.5µM*
Cc1cc(C)c(C)c(OCc2nc(-c3cccnc3)no2)c1 | -18% | >57 | >77 | 6%
O=C(NC1=NCCS1)c1ccc(-c2ccc(Cl)cc2)o1 | 0% | 5.4* | u | 7.9µM*
CS(=O)(=O)c1ccc2nc(NC(=O)c3ccco3)sc2c1 | x | x | x | 4µM*
CCOc1cc(C2C(C#N)=C(N)Oc3n[nH]c(-c4ccccc4)c32)ccc1O (centres undefined) | 16µM* | >57 | >77 | -5%
Cc1ccc(S(=O)(=O)N2C(=O)CCC2C(=O)Nc2ccc3c(c2)OCCO3)cc1 (centres undefined) | -19% | 2.3* | >77 | 3%
COc1cccc(OCCSc2nnc3sc4ccccc4n23)c1 | 0% | x | >77 | -14%
O=C(Nc1nc2ccccc2s1)C1CCCO1 (centres undefined) | u | x | >77 | -24%
Cc1ccc(S(=O)(=O)N2CCC(C(=O)N[C@@H](C)C(=O)Nc3ccc4c(c3)OCO4)CC2)cc1 | -26% | >57 | >77 | 0%
O=C(c1ccco1)N1C(=O)c2cccc3cccc1c23 | u | >57 | u | 1%
CC(=O)OC1CCC23CC1(C)CCC2C(C)(C)CC3OC(C)=O (centres undefined) | 3% | x | x | x
SMILES | ERK AVP block | PK Bst | GBA mod | FLuc inh
CCc1nc(SCC(=O)N2CCN(C(=O)c3ccco3)CC2)c2c3c(sc2n1)CCCC3 | 20µM* | >57 | >77 | -6%
O=C(c1cc(-c2ccc(F)cc2)on1)N1CCCC1 | 17% | x | >77 | 13µM*
Cc1ccc2[nH]c(C(=O)O)c(-c3ccccc3)c2c1 | -21% | >57 | >77 | -1%
Cc1[nH]n2c(=O)c3c(nc2c1-c1ccccc1)CCCC3 | 1% | >57 | 4.2* | 1%
Cc1cc(C)c(-c2cc([C@H](C)O/N=C3/[C@H]4OC4[C@@H](O)[C@H]4[C@H]3CCn3c(=O)n(-c5ccccc5)c(=O)n34)on2)c(C)c1 (some centres undefined) | 2%[11.5 µM] | x | x | -1%[11.4 µM]
CC(C)(C)c1ccc(-c2nc(C#N)c(NCc3ccncc3)o2)cc1 | u | x | >77 | 20µM*
Cn1cc(C(=O)c2ccccc2)cc1-c1nc2ccccc2n1C | -29% | >57 | >77 | -1%
COc1ccc(NC(=O)c2ccc(-c3ccc(-c4noc(C)n4)cc3C)cc2)cc1OCCN(C)C | u | x | x | 0%
O=C(OCC(=O)c1c[nH]c2ccccc12)c1ccco1 | -10% | u | >77 | 16µM*
Nc1nc(-c2cccnc2)cc(-c2cc(-c3cccnc3)nc(N)n2)n1 | 11%[11.5 µM] | x | x | 1%[11.4 µM]
CN1CCN(C(=O)CSc2nc(-c3cccs3)cc(-c3cccs3)c2C#N)CC1 | -11% | i | 12* | 2%
O=C(O)COc1cccc(-c2ocnc2-c2nc(-c3ccccc3)c(-c3ccccc3)o2)c1 | -29% | x | x | -11%
COc1cc(C(=O)O[C@@H]2CC(C)=CC[C@@]3(C)CC[C@](O)(C(C)C)[C@H]23)ccc1O | x | x | x | 2%[11.4 µM]
Cc1ccc(O)c(-c2cc(C(F)(F)C(F)F)[nH]n2)c1 | -27% | >57 | >77 | -6%
CCOC(=O)N1CC=C2C(C#N)=C(N)C(C#N)(C#N)[C@H](c3ccccc3OCC)[C@H]2C1 | 4% | >57 | 8.5* | 0%
COc1ccc(-c2nn3c(-c4cccc(C)c4)nnc3s2)cc1OC | u | >57 | >77 | 0%
CC(C)(C)OC=O | 16% | x | x | x
CC1CC2C(C(O)C[C@]3(C)C2CC[C@]3(O)C(=O)CO)[C@]2(C)C=CC(=O)C=C12 (some centres undefined) | 5% | x | x | x
O=C(COC(=O)CCC(=O)c1ccc2c(c1)OCCO2)NCc1ccc2c(c1)OCO2 | -9% | x | >77 | 25µM*
Cc1ccc2cc3c(N)c(C(=O)N4CCOCC4)sc3nc2c1 | 1% | 11* | >77 | 13µM*
COc1cc(C(=O)Nc2ccc3c(c2)OCCO3)ccc1OC(C)C | -26% | i | >77 | 13µM*
O=C(CSc1ncnc2sc3c(c12)CCCCC3)NCc1ccco1 | -27% | >57 | >77 | -3%
COc1ccc2c(c1OC)C(=O)N1c3ccccc3COC21 (centres undefined) | -10% | u | >77 | 10µM*
Cc1ccc2[nH]c3c(NCCN4CCOCC4)ncnc3c2c1 | x | x | x | -3%[25.5 µM]
Cc1ccc(N2C(=O)c3ccccc3C2Nc2ccccc2F)nc1 (centres undefined) | -24% | x | x | 3%
SMILES | ERK AVP block | PK Bst | GBA mod | FLuc inh
O=C(N[C@@]1(C(=O)O)C[C@@H]1c1ccccc1)c1ccccc1 | 23%[11.5 µM] | x | x | 3%[11.4 µM]
CCOC(=O)c1nn(-c2ccc3c(c2)CCN3C(C)=O)cc1O | 4% | 9.9* | >77 | 10µM*
O=C(c1cccc(C(=O)N2CCN(c3ccccc3F)CC2)c1)N1CCN(c2ccccc2F)CC1 | 16µM* | x | x | 3%
COC1=C(OC)C(=O)c2ccccc2C1=O | 20% | x | x | -6%
CCc1ccc2oc(-c3cc(N)ccc3O)nc2c1 | -8% | 1.2* | >77 | 1µM*
CCCCCCCCCCCCC/C=C\[C@H](O)[C@H](N)CO | x | x | x | -3%
COc1ccc(-c2cn3c4c(sc3n2)CCCC4)cc1 | -22% | 0.54* | >77 | 0.63µM*
CN(C)S(=O)(=O)c1ccc(S(=O)(=O)N(Cc2ccccn2)Cc2ccco2)cc1 | 16% | >57 | 6.7* | 2%
CN(Cc1ccccc1)c1nc2c(c(=O)[nH]c(=O)n2C)n1Cc1ccccc1 | u | >57 | >77 | 1%
CCOc1ccc2nc(NC(=O)c3ccc(S(=O)(=O)N4CCOCC4)cc3)sc2c1 | 19% | >57 | >77 | 0%
CC(C)(CO)[C@@H](O)C(=O)NCCCO | 6% | x | x | x
COc1ccc(N2CCn3c2nc2c3c(=O)n(CCCc3ccccc3)c(=O)n2C)c(OC)c1 | 13µM* | >57 | >77 | -1%
CC(=O)NCCNc1ncnc2ccc(-c3ccccc3C#N)cc12 | 12% | x | x | 1%[2.29 µM]
CCN(CC)S(=O)(=O)c1ccc(NC(=O)Cn2c(=O)oc3ccccc32)cc1 | -3% | >57 | 8.5* | 6%
CCOC(=O)c1ccc2nc(NC(=O)c3ccco3)sc2c1 | -3% | i | u | 16µM*
CN(C)Cc1ccc(-c2cc3onc(-c4ccccc4)c3c(=O)n2C)cc1 | -19%[11.5 µM] | x | x | 4µM*
CCn1c(SCC(=O)c2ccc3c(c2)OCCO3)nnc1-c1ccco1 | -25% | x | >77 | 16µM*
COc1ccc(-c2nc(-c3ccc(NC(=O)c4ccncc4)cc3)no2)cc1OC | 10µM* | x | x | 1%
